Results taken from PubChem BioAssay (Tox21).
Results filed as inconclusive are left out. The source made the active and inactive calls. Unless noted, the call rests on the fitted dose curve; in most records, active means well fitted curve in the direction sought with a large enough effect in the repeat runs; inconclusive means weak or mixed curves; inactive means no such curve, though single readings can be large; an effect the other way counts as inactive or inconclusive.

Assays:
[1] = qHTS assay for small molecule agonists of the p53 signaling pathway (AID 651631; calls by dose curve; further: nearly all actives have a fitted effect of over 15% in size)
In short: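 Readout was fluorescence from the LiveBLAzer FRET substrate, applied for 2 h at room temperature after 16 h compound exposure at 37 °C. Cells were the p53RE-bla HCT-116 line, with beta-lactamase driven by p53 response elements.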

[2] = qHTS assay for small molecules that induce genotoxicity in human embryonic kidney cells expressing luciferase-tagged ATAD5 (AID 651632); further: nearly all actives have a fitted effect of over 15% in size
In short: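 Increased luciferase signal from ATAD5-tagged reporter cells indicates DNA-damage-driven ATAD5 induction. HEK293T cells are treated for 16 hr at 37C before detection with Amplite.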

[3] = qHTS assay for small molecule agonists of the p53 signaling pathway - cell viability (AID 651633; calls by dose curve; further: series mostly up to about 83 µM; nearly all actives have a fitted effect of over 30% in size)
In short: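 p53RE-bla cells were treated with compound for 16 hours at 37 C. Cytotoxicity was then measured as CellTiter-Glo luminescence after 30 min at room temperature.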

[4] = qHTS assay for small molecules that induce genotoxicity in human embryonic kidney cells expressing luciferase-tagged ATAD5 - cell viability (AID 651634; calls by dose curve; further: nearly all actives have a fitted effect of over 25% in size)
In short: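 Cytotoxicity counterscreen in HEK293T cells bearing an ATAD5-luciferase reporter: live-cell protease activity measured by CellTiter-Fluor fluorescence after 15.5 hr compound exposure.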

[5] = qHTS assay to test for compound auto fluorescence at 590 nm (red) in HepG2 cells (AID 720674)
In short: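 Seeding: 2,000 HepG2 cells/well, MEM/10% FBS, overnight 37 C. Dosing: compound vs DMSO. Incubation: 1 hr, 37 C, 5% CO2. Read: fluorescence 540 ex/590 em, Rose Bengal sodium as red reference.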

[6] = qHTS assay to test for compound auto fluorescence at 535 nm (green) in HepG2 cells (AID 720675)
[7] = qHTS assay to test for compound auto fluorescence at 590 nm (red) in HEK293 cells (AID 720679)
In short: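 HEK293 cells (2,000/well, 10% dialyzed FBS) attached 4-5 hr, then dosed with compound or DMSO and incubated overnight at 37C, 5% CO2. Red fluorescence read at 540/590 nm, Rose Bengal sodium as reference fluorophore.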

[8] = qHTS assay to test for compound auto fluorescence at 460 nm (blue) in HEK293 cells (AID 720678)
In short: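 HEK293 cells (2,000/well, medium with 10% dialyzed FBS) attached 4-5 hr, then exposed to compound overnight at 37C, 5% CO2. Blue fluorescence read at 405/460 nm, with triamterene as reference fluorophore.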

[9] = qHTS assay for small molecule disruptors of the mitochondrial membrane potential - cell viability (AID 720634; calls by dose curve;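 further: human HepG2 liver cancer cells; series mostly up to about 83 µM; nearly all actives have a fitted effect of over 20% in size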)
In short: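 After overnight attachment at 37 C, HepG2 cells received compound or DMSO vehicle for 1 hr. Viability is then taken from ATP-driven luminescence following a 30 min room-temperature CellTiter-Glo step.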

[10] = qHTS assay for small molecule disruptors of the mitochondrial membrane potential (AID 720635)
In short: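 HepG2 cells exposed to compound 1 hr at 37C, then Mito-MPS dye 30 min. Ratio read of aggregate (540/590 nm) versus monomer (490/535 nm) fluorescence.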
On the % scale 0 is the no-effect control and ±100 the full control effect.

Nc1nnc(-c2cccc(Cl)c2Cl)c(N)n1
inactive: outcome [1] | Potency [2] | outcome [3] | Potency [4] | outcome [5] | outcome [6] | outcome [7]

O=C(/N=N/C(=O)OCc1ccccc1)OCc1ccccc1
inactive: outcome [1] | Potency [2] | outcome [3] | Potency [4] | outcome [5] | outcome [6] | outcome [8] | outcome [7]

Cc1ccccc1N=O
inactive: outcome [1] | Potency [2] | outcome [3] | Potency [4] | outcome [9] | outcome [5] | outcome [6] | outcome [7]

Cc1cc(Cl)c(C)cc1Cl
inactive: outcome [1] | Potency [2] | outcome [3] | Potency [4] | outcome [9] | outcome [5] | outcome [6] | outcome [8] | outcome [7]

Cc1c(I)c(=O)n(-c2ccccc2)n1C
inactive: outcome [1] | Potency [2] | outcome [3] | Potency [4] | outcome [9] | outcome [5] | outcome [6] | outcome [7]

CC(S)C(=O)NCC(=O)O (stereo not drawn)
inactive: outcome [1] | Potency [2] | outcome [3] | Potency [4] | outcome [5] | outcome [6] | outcome [8] | outcome [7]

Brc1ccc(-c2ccccc2)cc1
inactive: outcome [1] | Potency [2] | outcome [3] | Potency [4] | outcome [5] | outcome [6] | outcome [8] | outcome [7]

CCCC(=O)C(C)=O
inactive: outcome [1] | Potency [2] | outcome [3] | Potency [4] | outcome [9] | outcome [5] | outcome [6] | outcome [7]

BrCCCCCBr
inactive: outcome [1] | Potency [2] | outcome [3] | Potency [4] | outcome [9] | outcome [5] | outcome [6] | outcome [7]

CC(C)(C)NC(N)=O
inactive: outcome [1] | Potency [2] | outcome [3] | Potency [4] | outcome [5] | outcome [6] | outcome [8] | outcome [7]

CN(CCOc1ccc(NS(C)(=O)=O)cc1)CCc1ccc(NS(C)(=O)=O)cc1
inactive: outcome [1] | Potency [2] | outcome [3] | Potency [4] | outcome [9] | outcome [5] | outcome [6] | outcome [7]

COc1ccc(-c2cc(=O)c3c(O)cc(O[C@@H]4O[C@H](CO[C@@H]5O[C@@H](C)[C@H](O)[C@@H](O)[C@H]5O)[C@@H](O)[C@H](O)[C@H]4O)cc3o2)cc1O
inactive: outcome [1] | Potency [2] | outcome [3] | Potency [4] | outcome [5] | outcome [6] | outcome [7]

CC1=CCC(C(C)C)=CC1
inactive: outcome [1] | Potency [2] | outcome [3] | Potency [4] | outcome [5] | outcome [6] | outcome [7]

CCCCCCCCCC(C)=O
inactive: outcome [1] | Potency [2] | outcome [3] | Potency [4] | outcome [9] | outcome [5] | outcome [6] | outcome [8] | outcome [7]

O=S(O)(O)=S
inactive: activation [1] -6.63% [at 8.3 µM] | activation [2] 2.28% [at 8.08 µM] | activity change, negative = cytotoxicity [3] 18.5% [at 8.08 µM] | activity, negative = cytotoxicity [4] -2.41% [at 8.08 µM] | activity change, negative = cytotoxicity [9] 11.6% [at 8.08 µM] | fluorescence, relative to Rose Bengal [5] -0.423% [at 3.72 µM] | fluorescence, % of fluorescein control [6] 0.0128% [at 3.72 µM] | fluorescence, % of triamterene [8] -0.0172% [at 3.72 µM] | fluorescence, % of fluorescent control [7] 0.178% [at 3.72 µM]

CC(=O)Nc1ccc(S(=O)(=O)Nc2ccc([N+](=O)[O-])cc2)cc1
inactive: outcome [1] | Potency [2] | outcome [3] | outcome [9] | outcome [5] | outcome [6] | outcome [8] | outcome [7]

CCOc1cc([N+](=O)[O-])c(OCC)cc1N1CCOCC1
inactive: outcome [1] | Potency [2] | outcome [3] | outcome [9] | outcome [5] | outcome [6] | outcome [8] | outcome [7]

C#CC(C)N(C)C(=O)Nc1ccc(Cl)cc1 (stereo not drawn)
inactive: outcome [1] | Potency [2] | outcome [3] | Potency [4] | outcome [5] | outcome [6] | outcome [8] | outcome [7]

CCCCCCCC/C=C\CCCCCCCC(=O)OCCCC
inactive: outcome [1] | Potency [2] | outcome [3] | Potency [4] | outcome [9] | fluorescence, relative to Rose Bengal [5] 0.139% [at 18.6 µM] | fluorescence, % of fluorescein control [6] -0.0204% [at 18.6 µM] | fluorescence, % of triamterene [8] -0.0584% [at 18.6 µM] | fluorescence, % of fluorescent control [7] 0.3% [at 18.6 µM]

CCCCC(CC)COCCO (stereo not drawn)
inactive: Potency [2] | outcome [3] | Potency [4] | outcome [9] | Potency [10] | outcome [5] | outcome [6] | outcome [8] | outcome [7]

COc1ccc2c(c1)C(=O)N(CCc1ccc(S(=O)(=O)NC(=O)NC3CCCCC3)cc1)C(=O)C2(C)C
inactive: Potency [2] | outcome [3] | Potency [4] | outcome [9] | fluorescence, relative to Rose Bengal [5] 0.0268% [at 18.6 µM] | fluorescence, % of fluorescein control [6] -0.152% [at 18.6 µM] | fluorescence, % of triamterene [8] 0.056% [at 18.6 µM] | fluorescence, % of fluorescent control [7] -0.014% [at 18.6 µM]

CC(CC=O)CCCC(C)(C)O (stereo not drawn)
inactive: Potency [2] | outcome [3] | Potency [4] | outcome [9] | Potency [10] | outcome [5] | outcome [6] | outcome [7]
